Measured values reported in PubChem BioAssay (Tox21).
Where “and” joins values, the source holds several entries; their conditions need not be identical. Identical values can stand only once. Results filed as inconclusive are left out. Entries that show only a call come without a potency. A structure can be active in one record and inactive in another. Calls of active or inactive are those of the source. Unless noted, the call rests on the fitted dose curve; in most records, active means well fitted curve in the direction sought with a large enough effect in the repeat runs; inconclusive means weak or mixed curves; inactive means no such curve, though single readings can be large; an effect the other way counts as inactive or inconclusive.

What was measured:
[1] = Caspase-3/7 induction in HepG2 cells by small molecules, qHTS assay (AID 1346978); further: nearly all actives have a fitted effect of over 15% in size
Summary of the method: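 Wild-type HepG2 cells, 2,000/well, settled 5 hr at 37 C and 5% CO2, then compound-treated for 17 hr; caspase-3/7 activity read by luminescent Caspase-Glo 3/7 after 30 min at room temperature.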

[2] = Caspase-3/7 induction in CHO-K1 cells by small molecules, qHTS cell viability counter screen (AID 1346979); further: nearly all actives have a fitted effect of over 35% in size; further: potency means the concentration at half of the fitted maximal effect
Summary of the method: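 Cells (CHO-K1, wild type) are plated at 1,500 per well and incubated 5hr. Test compounds in DMSO are then pinned in, followed by 16hr at 37C and 5% CO2. Viability is read by CellTiter-Fluor fluorescence after 1hr.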

[3] = Caspase-3/7 induction in CHO-K1 cells by small molecules, qHTS assay (AID 1346980); further: nearly all actives have a fitted effect of over 15% in size
Summary of the method: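 Wild-type CHO-K1 cells exposed to compounds for 17hr at 37 C, 5% CO2. Caspase-3/7 activity then measured by Caspase-Glo 3/7 luminescence after 30min at room temperature.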

[4] = Caspase-3/7 induction in HepG2 cells by small molecules, qHTS cell viability counter screen (AID 1346981); further: nearly all actives have a fitted effect of over 30% in size; further: potency means the concentration at half of the fitted maximal effect
Summary of the method: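 The parent HepG2 line is plated at 2,000 cells per well and rested 5 hr before compound pinning from DMSO stocks. Following a 16-hr treatment at 37 C, a fluorogenic live-cell substrate (CellTiter-Fluor) reports viability after 1 hr.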

[5] = target: Nuclear receptor subfamily 1 group I member 2 (Homo sapiens) (UniProt O75469); assay: Human pregnane X receptor (PXR) small molecule agonists, qHTS assay (AID 1346982); further: nearly all actives have a fitted effect of over 35% in size; further: potency means the concentration at half of the fitted maximal effect
Summary of the method: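 After plating in 5% charcoal-stripped FBS and a 5 hr rest, PXR-Luc HepG2 cells received compounds in DMSO. Following 24 hr at 37 C, ONE-Glo was added and light output read.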

[6] = target: Nuclear receptor subfamily 1 group I member 2 (Rattus norvegicus) (UniProt Q9R1A7); assay: Rat pregnane X receptor (rPXR) activation by small molecules, qHTS assay (AID 1346983); conditions: rPXR luciferase reporter cells, One-Glo luminescence, 24 h; max activation: stronger effect = higher value; further: nearly all actives have a fitted effect of over 20% in size
Summary of the method: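 Cell-based rPXR activation assay: rPXR cells, 2,000 per well, rested 5hr at 37 C, then exposed to compounds in DMSO for 24 hr at 37 C. Luciferase activity read by One-Glo luminescence after 30 min at room temperature.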

[7] = target: Nuclear receptor subfamily 1 group I member 2 (Homo sapiens) (UniProt O75469); assay: CYP3A4 induction through human pregnane X receptor (PXR) by small molecules, qHTS assay (AID 1346984); further: nearly all actives have a fitted effect of over 40% in size
Summary of the method: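 Human PXR activation is tracked via CYP3A4 promoter-luciferase in DPX-2 (HepG2) cells. Compounds treat cells for 24hr at 37C, and luminescence is read after One-Glo.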

[8] = target: Cytochrome P450 2D6 (Homo sapiens) (UniProt P10635); assay: Cytochrome P450 Family 2 Subfamily D Member 6 (CYP2D6) small molecule antagonists: luciferase reporter qHTS assay (AID 1671196); further: nearly all actives have a fitted effect of over 50% in size; further: potency means the concentration at half of the fitted maximal effect
Summary of the method: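 Quantitative HTS of Tox21 chemicals against CYP2D6 using a luminescent proluciferin substrate. After NADPH addition, 1 h room-temperature reaction; luminescence recorded 20 min post detection reagent.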

[9] = target: Cytochrome P450 2C19 (Homo sapiens) (UniProt P33261); assay: Cytochrome P450 Family 2 Subfamily C Member 19 (CYP2C19) small molecule antagonists: luciferase reporter qHTS assay (AID 1671197); further: nearly all actives have a fitted effect of over 65% in size; further: potency means the concentration at half of the fitted maximal effect
Summary of the method: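 Compounds were tested on CYP2C19 activity via proluciferin conversion to luciferin. The 37C, 1 h reaction followed NADPH addition; detection reagent stopped it.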

[10] = target: Cytochrome P450 2C9 (Homo sapiens) (UniProt P11712); assay: Cytochrome P450 Family 2 Subfamily C Member 9 (CYP2C9) small molecule antagonists: luciferase reporter qHTS assay (AID 1671198); further: nearly all actives have a fitted effect of over 50% in size; further: potency means the concentration at half of the fitted maximal effect
Summary of the method: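 P450-Glo proluciferin substrate with CYP2C9 enzyme; 10 min RT preincubation, then NADPH regeneration 1 h at 37C; luciferin detection reagent 20 min RT, luminescence in relative luminescence units.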

[11] = target: Cytochrome P450 1A2 (Homo sapiens) (UniProt P05177); assay: Cytochrome P450 Family 1 Subfamily A Member 2 (CYP1A2) small molecule antagonists: luciferase reporter qHTS assay (AID 1671199); further: nearly all actives have a fitted effect of over 50% in size; further: potency means the concentration at half of the fitted maximal effect
Summary of the method: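 Quantitative high-throughput format using the P450-Glo CYP1A2 system. Reaction initiated by NADPH regeneration solution, 1 h at room temperature, then stopped with detection reagent; luminescence measured 20 min later.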

[12] = target: Voltage-gated inwardly rectifying potassium channel KCNH2 (Homo sapiens) (UniProt Q12809); assay: Human Ether-a-go-go-Related Gene (hERG) channel small molecule antagonists: fluorescence cell-based qHTS assay (AID 1671200);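 further: hERG-expressing U2OS cells given a thallium stimulus after FluxOR II dye loading; series mostly up to about 77 µM; nearly all actives have a fitted effect of over 50% in size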
Summary of the method: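 Channel function was assessed by thallium flux. Cells seeded the previous day and kept at 37 C took up FluxOR II dye over 1 h in the dark at room temperature, then sat another 10 min before stimulation.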

[13] = target: Cytochrome P450 3A4 (Homo sapiens) (UniProt P08684); assay: Cytochrome P450 Family 3 Subfamily A Member 4 (CYP3A4) small molecule antagonists: luciferase reporter qHTS assay (AID 1671201)
Summary of the method: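 Compounds in DMSO were pin-transferred onto CYP3A4 enzyme-substrate mix and held 10 min at room temperature. NADPH regenerating solution started the reaction for 1 h; luciferin detection reagent stopped it, and luminescence was read after 20 min.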

[14] = Human pregnane X receptor (PXR) small molecule agonists, qHTS cell viability counter screen (AID 1346977); further: nearly all actives have a fitted effect of over 50% in size; further: potency means the concentration at half of the fitted maximal effect
Summary of the method: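 PXR-Luc HepG2, 2,000 cells/well, 5% charcoal-stripped FBS; 5hr settle; cpd 24hr, 37C/5% CO2; CellTiter-Fluor at 23hr, read 1hr later (fluorescence).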

[15] = target: Thyrotropin-releasing hormone receptor (Homo sapiens) (UniProt P34981); assay: qHTS assay to identify small molecule agonists of the thyrotropin-releasing hormone receptor (TRHR) signaling pathway (AID 1346891; calls by dose curve; further: series mostly up to about 58 µM)
Summary of the method: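 Intracellular calcium rise, read as fluorescence every second for 3 min, served as the agonist signal in dye-loaded HEK293 cells expressing TRHR; each compound ran at 15 concentrations in triplicate.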

Voltage-gated inwardly rectifying potassium channel KCNH2 (Homo sapiens), sequence (Q12809 whole entry, looked up): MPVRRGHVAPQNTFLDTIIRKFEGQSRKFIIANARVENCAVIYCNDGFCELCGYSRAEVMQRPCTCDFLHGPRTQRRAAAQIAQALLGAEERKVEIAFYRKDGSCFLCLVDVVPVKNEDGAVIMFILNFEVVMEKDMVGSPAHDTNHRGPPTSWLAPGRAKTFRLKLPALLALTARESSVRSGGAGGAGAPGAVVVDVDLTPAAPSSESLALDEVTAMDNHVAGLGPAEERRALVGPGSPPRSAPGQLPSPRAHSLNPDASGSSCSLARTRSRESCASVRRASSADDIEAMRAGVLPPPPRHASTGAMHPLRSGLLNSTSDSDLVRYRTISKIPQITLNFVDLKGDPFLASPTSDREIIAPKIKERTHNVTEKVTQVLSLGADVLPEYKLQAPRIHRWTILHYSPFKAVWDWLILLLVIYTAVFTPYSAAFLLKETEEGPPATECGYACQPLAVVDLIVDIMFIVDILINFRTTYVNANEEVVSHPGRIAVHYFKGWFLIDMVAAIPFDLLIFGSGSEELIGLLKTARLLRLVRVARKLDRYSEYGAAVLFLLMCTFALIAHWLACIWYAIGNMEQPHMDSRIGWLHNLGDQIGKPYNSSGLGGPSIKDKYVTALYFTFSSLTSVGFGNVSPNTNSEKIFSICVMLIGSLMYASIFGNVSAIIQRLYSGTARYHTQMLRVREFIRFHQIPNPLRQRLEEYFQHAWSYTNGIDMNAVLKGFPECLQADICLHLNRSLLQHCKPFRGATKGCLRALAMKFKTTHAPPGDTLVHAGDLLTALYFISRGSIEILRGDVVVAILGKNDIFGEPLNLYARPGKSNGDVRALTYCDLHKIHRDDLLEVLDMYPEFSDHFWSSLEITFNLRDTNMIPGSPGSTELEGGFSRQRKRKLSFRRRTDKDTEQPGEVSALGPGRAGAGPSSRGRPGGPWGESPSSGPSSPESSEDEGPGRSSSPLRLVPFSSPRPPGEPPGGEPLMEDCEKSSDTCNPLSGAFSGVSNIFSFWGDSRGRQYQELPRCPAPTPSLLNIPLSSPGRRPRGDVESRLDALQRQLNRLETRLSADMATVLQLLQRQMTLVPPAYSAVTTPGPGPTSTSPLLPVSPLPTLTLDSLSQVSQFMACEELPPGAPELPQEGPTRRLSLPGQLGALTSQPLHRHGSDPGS
Cytochrome P450 2D6 (Homo sapiens), sequence (P10635 whole entry, looked up): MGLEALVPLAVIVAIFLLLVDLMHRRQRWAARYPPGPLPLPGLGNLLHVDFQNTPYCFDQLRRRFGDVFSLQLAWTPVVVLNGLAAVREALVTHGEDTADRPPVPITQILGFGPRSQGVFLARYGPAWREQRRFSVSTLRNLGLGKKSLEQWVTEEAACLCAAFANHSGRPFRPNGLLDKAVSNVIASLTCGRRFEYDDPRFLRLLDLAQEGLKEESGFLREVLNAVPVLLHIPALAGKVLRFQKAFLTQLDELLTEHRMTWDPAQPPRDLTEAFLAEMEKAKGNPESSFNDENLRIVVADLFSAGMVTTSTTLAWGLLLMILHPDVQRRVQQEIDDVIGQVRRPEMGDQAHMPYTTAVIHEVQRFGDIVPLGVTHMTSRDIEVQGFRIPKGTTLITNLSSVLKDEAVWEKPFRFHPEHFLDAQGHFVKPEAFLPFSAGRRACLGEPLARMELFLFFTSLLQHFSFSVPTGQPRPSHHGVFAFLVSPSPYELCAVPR
Cytochrome P450 2C9 (Homo sapiens), sequence (P11712 whole entry, looked up): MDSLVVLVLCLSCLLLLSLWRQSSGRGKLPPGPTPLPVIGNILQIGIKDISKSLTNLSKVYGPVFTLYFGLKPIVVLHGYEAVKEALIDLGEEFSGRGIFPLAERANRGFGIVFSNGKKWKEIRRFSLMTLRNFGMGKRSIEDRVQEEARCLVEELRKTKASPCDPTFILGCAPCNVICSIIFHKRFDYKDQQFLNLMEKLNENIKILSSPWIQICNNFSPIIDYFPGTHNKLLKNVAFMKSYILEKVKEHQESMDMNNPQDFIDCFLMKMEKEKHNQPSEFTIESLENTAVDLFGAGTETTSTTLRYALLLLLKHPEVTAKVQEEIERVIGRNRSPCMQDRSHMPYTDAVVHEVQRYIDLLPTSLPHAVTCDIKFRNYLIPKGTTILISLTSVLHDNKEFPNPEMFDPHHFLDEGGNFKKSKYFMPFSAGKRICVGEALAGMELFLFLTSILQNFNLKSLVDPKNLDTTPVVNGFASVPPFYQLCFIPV
Cytochrome P450 3A4 (Homo sapiens), sequence (P08684 whole entry, looked up): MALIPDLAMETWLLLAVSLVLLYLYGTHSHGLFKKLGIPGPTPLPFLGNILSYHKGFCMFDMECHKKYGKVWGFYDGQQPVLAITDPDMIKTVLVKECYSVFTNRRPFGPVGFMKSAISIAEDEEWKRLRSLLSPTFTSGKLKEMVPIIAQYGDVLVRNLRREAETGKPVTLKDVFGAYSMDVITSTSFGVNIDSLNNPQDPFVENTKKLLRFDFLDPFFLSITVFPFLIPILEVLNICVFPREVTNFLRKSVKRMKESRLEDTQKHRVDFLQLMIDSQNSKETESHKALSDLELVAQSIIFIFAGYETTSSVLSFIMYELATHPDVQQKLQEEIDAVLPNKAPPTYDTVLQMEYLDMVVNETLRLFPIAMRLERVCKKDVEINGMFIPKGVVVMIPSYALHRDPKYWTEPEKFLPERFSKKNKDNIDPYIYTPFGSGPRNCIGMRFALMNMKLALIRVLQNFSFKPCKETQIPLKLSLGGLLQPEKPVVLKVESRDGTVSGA
Nuclear receptor subfamily 1 group I member 2 (Rattus norvegicus), sequence (Q9R1A7 whole entry, looked up): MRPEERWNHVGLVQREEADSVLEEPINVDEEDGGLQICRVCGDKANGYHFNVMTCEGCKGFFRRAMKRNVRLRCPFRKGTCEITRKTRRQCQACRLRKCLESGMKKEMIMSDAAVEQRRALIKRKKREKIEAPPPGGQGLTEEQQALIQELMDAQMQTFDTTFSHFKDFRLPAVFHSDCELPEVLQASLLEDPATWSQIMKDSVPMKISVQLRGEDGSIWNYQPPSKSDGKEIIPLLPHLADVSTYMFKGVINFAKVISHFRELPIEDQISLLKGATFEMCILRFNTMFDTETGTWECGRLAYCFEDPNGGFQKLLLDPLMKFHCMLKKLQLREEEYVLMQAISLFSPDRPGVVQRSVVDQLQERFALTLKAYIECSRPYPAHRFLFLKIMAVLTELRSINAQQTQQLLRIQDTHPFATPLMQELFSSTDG
Cytochrome P450 2C19 (Homo sapiens), sequence (P33261 whole entry, looked up): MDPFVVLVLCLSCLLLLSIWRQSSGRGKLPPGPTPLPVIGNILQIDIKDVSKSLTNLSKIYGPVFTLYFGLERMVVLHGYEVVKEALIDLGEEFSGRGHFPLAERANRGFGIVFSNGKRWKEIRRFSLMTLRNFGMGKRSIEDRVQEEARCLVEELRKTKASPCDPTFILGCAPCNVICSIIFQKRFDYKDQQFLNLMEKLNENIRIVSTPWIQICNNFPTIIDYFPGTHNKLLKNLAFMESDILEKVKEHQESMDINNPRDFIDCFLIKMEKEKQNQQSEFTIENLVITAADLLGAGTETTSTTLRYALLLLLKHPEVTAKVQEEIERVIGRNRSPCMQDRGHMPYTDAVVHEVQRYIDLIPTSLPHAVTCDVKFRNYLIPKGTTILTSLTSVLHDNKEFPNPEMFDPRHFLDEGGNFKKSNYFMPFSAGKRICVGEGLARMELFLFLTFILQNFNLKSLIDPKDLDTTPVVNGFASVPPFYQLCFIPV
Cytochrome P450 1A2 (Homo sapiens), sequence (P05177 whole entry, looked up): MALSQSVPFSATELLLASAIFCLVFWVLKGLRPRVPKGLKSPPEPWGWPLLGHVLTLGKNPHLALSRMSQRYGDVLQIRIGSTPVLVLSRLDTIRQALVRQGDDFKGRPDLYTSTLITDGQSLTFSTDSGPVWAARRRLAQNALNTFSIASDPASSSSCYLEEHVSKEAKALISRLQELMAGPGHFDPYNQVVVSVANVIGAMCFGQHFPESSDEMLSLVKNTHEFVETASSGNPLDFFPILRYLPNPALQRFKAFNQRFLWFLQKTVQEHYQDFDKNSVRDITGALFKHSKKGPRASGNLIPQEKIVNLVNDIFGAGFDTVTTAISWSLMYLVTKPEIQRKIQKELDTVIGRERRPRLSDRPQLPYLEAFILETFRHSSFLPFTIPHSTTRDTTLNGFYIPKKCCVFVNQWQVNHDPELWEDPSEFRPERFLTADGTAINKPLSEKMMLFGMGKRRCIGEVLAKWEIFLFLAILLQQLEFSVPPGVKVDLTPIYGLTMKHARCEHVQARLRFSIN
Nuclear receptor subfamily 1 group I member 2 (Homo sapiens), sequence (O75469 whole entry, looked up): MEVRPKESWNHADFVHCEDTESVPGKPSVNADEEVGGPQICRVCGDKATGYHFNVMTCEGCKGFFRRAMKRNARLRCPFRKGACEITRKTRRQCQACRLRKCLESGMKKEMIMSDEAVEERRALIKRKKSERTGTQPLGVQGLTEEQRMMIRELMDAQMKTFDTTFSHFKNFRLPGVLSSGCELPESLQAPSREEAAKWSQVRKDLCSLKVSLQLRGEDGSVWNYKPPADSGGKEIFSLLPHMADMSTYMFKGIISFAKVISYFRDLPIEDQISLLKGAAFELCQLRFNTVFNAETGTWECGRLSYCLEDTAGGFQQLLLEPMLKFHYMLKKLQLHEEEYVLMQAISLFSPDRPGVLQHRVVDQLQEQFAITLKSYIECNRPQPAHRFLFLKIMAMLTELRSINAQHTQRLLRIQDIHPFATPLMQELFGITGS
Thyrotropin-releasing hormone receptor (Homo sapiens), sequence (P34981 whole entry, looked up): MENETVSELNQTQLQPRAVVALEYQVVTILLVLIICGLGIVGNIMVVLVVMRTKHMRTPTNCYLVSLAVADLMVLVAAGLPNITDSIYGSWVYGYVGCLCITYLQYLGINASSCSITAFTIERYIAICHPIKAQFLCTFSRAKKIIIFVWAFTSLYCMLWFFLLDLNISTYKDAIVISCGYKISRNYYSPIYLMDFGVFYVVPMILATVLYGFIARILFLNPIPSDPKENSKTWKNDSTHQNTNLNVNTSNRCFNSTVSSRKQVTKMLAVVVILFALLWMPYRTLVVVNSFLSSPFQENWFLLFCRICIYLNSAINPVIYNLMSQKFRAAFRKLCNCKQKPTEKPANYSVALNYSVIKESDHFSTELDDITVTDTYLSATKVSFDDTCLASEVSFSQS

SMILES: CC1=C(CC(=O)O)c2cc(F)ccc2/C1=C\c1ccc(S(C)=O)cc1 (stereo not given)
- Potency [1]: inactive
- Potency [2]: inactive
- Potency [3]: inactive
- Potency [4]: inactive
- Potency [5]: 21.7 µM (active) and inactive
- max activation [6]: -1.51% (inactive)
- outcome [7]: inactive
- Potency [8]: 35.6 µM (active) and 34.7 µM (active)
- Potency [9]: 7.96 µM (active) and 8.71 µM (active)
- Potency [10]: 50.2 µM (active) and inactive
- Potency [11]: 35.6 µM (active)
- Potency [12]: inactive
- Potency [13]: inactive

SMILES: C[C@@H](O)[C@H]1C(=O)N2C(C(=O)O)=C(S[C@@H]3CN[C@H](C(=O)N(C)C)C3)[C@H](C)[C@H]12
- Potency [14]: inactive
- Potency [1]: inactive
- Potency [2]: inactive
- Potency [3]: inactive
- Potency [4]: inactive
- Potency [5]: inactive
- max activation [6]: -2.7% (inactive)
- outcome [7]: inactive
- Potency [8]: 17.4 µM (active) and inactive
- Potency [9]: inactive
- Potency [11]: 15.5 µM (active) and inactive
- Potency [12]: inactive
- Potency [13]: inactive

SMILES: CCc1ccc(O)cc1
- Potency [1]: inactive
- Potency [2]: inactive
- Potency [3]: inactive
- Potency [4]: inactive
- Potency [5]: inactive
- Potency [8]: inactive
- Potency [9]: 71.3 µM (active) and inactive
- Potency [10]: inactive
- Potency [11]: inactive
- Potency [12]: inactive

SMILES: Nc1c(S(=O)(=O)O)cc(Br)c2c1C(=O)c1ccccc1C2=O
- Potency [14]: 31.3 µM (active) and 27.3 µM (active)
- Potency [1]: inactive
- Potency [2]: 48.6 µM (active)
- Potency [3]: inactive
- Potency [4]: inactive and 48.6 µM (active)
- Potency [5]: inactive and 48.6 µM (active)
- Potency [8]: inactive
- Potency [9]: inactive
- Potency [10]: 16.3 µM (active) and 7.96 µM (active)
- Potency [11]: 3.24 µM (active) and 2 µM (active)
- Potency [12]: inactive

SMILES: OCC#CCO
- Potency [15]: inactive
- Potency [1]: inactive
- Potency [3]: inactive
- Potency [4]: inactive
- Potency [5]: 55.3 µM (active) and inactive
- Potency [8]: inactive
- Potency [9]: 57.2 µM (active) and inactive
- Potency [10]: inactive
- Potency [11]: inactive
- Potency [13]: inactive

SMILES: OC[C@@H](O)[C@H](O)[C@H](O)[C@@H](O)CO
- Potency [14]: inactive
- Potency [1]: inactive
- Potency [2]: inactive
- Potency [3]: inactive
- Potency [4]: inactive
- Potency [5]: inactive
- max activation [6]: -0.0445% (inactive) and -4.34% (inactive)
- outcome [7]: inactive
- Potency [8]: inactive
- Potency [9]: inactive
- Potency [10]: inactive
- Potency [11]: inactive
- Potency [12]: inactive
